Activation data for 91 molecules are collected here from PubChem BioAssay AID602248 (The Scripps Research Institute Molecular Screening Center, 2012).

The campaign covered roughly 360,000 compounds. About 1,700 (0.47%) were called active. What follows is part of a selection rich in actives, with near analogues and random picks from the rest. A number with no mark means an inactive call. Cut-off read from the data, not from the text of the source: active = activation above about 15%; inactive = the rest.

The assay is described as follows: counter-screen for M1 agonists: effect in parental CHO-K1 cells (AID 602248).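 Note: untransfected CHO-K1 host cells lacking M1 receptor as counterscreen.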 The note with it: Fluo-8 calcium fluorescence, at 3 µM, stronger effect = higher value, scaled to maximal ATP response, vehicle zero.
Take `CC(C(=O)N1CCc2ccccc21)N(C)CC(=O)Nc1ccc(F)cc1` (stereo unspecified): the activation is 1.77%.

As to `c1ccc2c(c1)nnn2-c1ccncc1`, the activation is 0.33%.

`COc1ccc(NC(=O)CSc2nncc(=O)n2N)cc1OC`: the activation is 1.17%.

Regarding `CCN1C(=NCC(C)C)N[C@@H](CCc2ccccc2)[C@H](C(=O)NCC(C)C)[C@H]1C`, the activation is 0.45%.

For the molecule `CCC1(C)Cc2c(sc3nc(SC)[nH]c(=O)c23)CO1` (stereo unspecified), the activation is 18.7% (active).

Regarding `CCOC(=O)CC1=CC(=O)Nc2ccccc2N1`, the activation was 0.86%.

`Cc1ccc(Oc2cc(NC(=O)CCCn3nc(C)c([N+](=O)[O-])c3C)cc([N+](=O)[O-])c2)cc1`: the activation was 0.22%.

Turning to `Cc1c(NS(=O)(=O)c2cc(C(=O)NCCc3ccc(F)cc3)cc(Cl)c2Cl)c(=O)n(-c2ccccc2)n1C`, the activation is -0.45%.

As to `Cc1cccc(C(=O)N2CCc3c([nH]c4ccccc34)C2CC(C)C)n1` (stereo unspecified), the activation is 16.4% (active).

On to `O=C(O)c1ccc(S(=O)(=O)N2CCOCC2)o1`, for which the activation is -0.58%.

As for `CN(C(=O)CN1C(=O)NC(C)(CCc2ccccc2)C1=O)c1ccccc1` (stereo unspecified), the activation was 1.76%.

For `COc1ccc(-c2c(-c3ccc(OC)cc3O)nc(C)nc2C(F)(F)F)cc1`, the activation is -0.31%.

Take `COc1ccccc1CNc1nc(Nc2ccccc2Cl)c2sccc2n1`: the activation is 7.11%.

On to `O=C(CCCN=C1NS(=O)(=O)c2ccccc21)OCC(=O)c1ccc(F)c(F)c1`, for which the activation is 16.5% (active).

As to `Cc1cc(OCC(=O)Nc2c(C)n(C)n(-c3ccccc3)c2=O)ccc1[N+](=O)[O-]`, the activation is 0.08%.

With `CC(NC(=O)c1cccc2ccccc12)c1ccc2c(c1)CCCC2` (stereo unspecified), the activation is -0.03%.

For `CC(=O)c1ccc(NC(=O)C(C)NCc2ccc(Cl)cc2)cc1` (stereo unspecified), the activation is 0.45%.

Consider `COCCNc1ncnc2c1nc1n2CCCC1`, for which the activation was 0.47%.

For `CCCCC(=O)NCc1ccc(F)cc1`, the activation is -0.33%.

Turning to `O=C(CCN1C(=O)c2ccccc2C1=O)NCCCn1ccnc1`, the activation is 0.76%.

For `Cc1cccc(CN2CCC(CNC(=O)Nc3ccc(F)c(Cl)c3)CC2)c1`, the activation was 29.2% (active).

As to `C1CC1Cc1noc(CN2CCN(CC3CC3)CC2)n1`, the activation was 1.05%.

Take `N#Cc1c(-c2ccccc2)c(-c2ccccc2)n[nH]c1=O`: the activation is -0.04%.

Take `S=C1Nc2cc(Cl)ccc2Sc2ccccc21`: the activation was 1.17%.

Take `Cn1nnc(NC(=S)NC(=O)c2ccccc2)n1`: the activation is 0.43%.

`O=C(NCc1ccccc1)C1CCCN(c2nc3ccsc3c(=O)s2)C1` (stereo unspecified): the activation was 18.9% (active).

Take `Cc1ccc(N)cc1-n1c(C)ccc1C`: the activation is 0.3%.

`CC(=O)Nc1c(-c2ccc(C)cc2)nc2ccc(Cl)cn12`: the activation is -0.07%.

Turning to `Cc1ccc(NC(=O)COC(=O)CCc2nc3ccccc3n2-c2ccccc2)c(C)c1`, the activation is -0.22%.

On to `NS(=O)(=O)c1ccc(NC(=O)COC(=O)CCc2c[nH]c3ccccc23)cc1`, for which the activation was 2.12%.

Consider `CCn1nnnc1SCC(=O)Nc1ccc(N(C)C)cc1`, for which the activation is 0.31%.

Take `Nc1c(C(=O)c2cccs2)sc2nsc(SCCN3CCCCC3)c12`: the activation is 69.8% (active).

With `CS(=O)(=O)/C(C#N)=C/c1cccn1S(=O)(=O)c1ccc([N+](=O)[O-])cc1`, the activation was 0.19%.

Turning to `CC(O)CNCCOc1cccc(Oc2ccccc2)c1` (stereo unspecified), the activation is 1.52%.

For the molecule `CCCC(C)C(=O)Nc1ccc(NC(C)=O)cc1` (stereo unspecified), the activation was -0.01%.

On to `COC(=O)c1cnc(Nc2cc(C)ccc2OC)c2ccccc12`, for which the activation was 1.12%.

Consider `CC(=O)Nc1ccc(S(=O)(=O)Oc2ccc(/C=N/N=C3/NC(=O)C(CC(=O)O)S3)cc2)cc1` (stereo unspecified), for which the activation is 0.03%.

On to `O=C(O)c1cc(Cl)c(Cl)cc1C(=O)Nc1cccc2ncccc12`, for which the activation is 20.9% (active).

Regarding `COc1cccc(C2c3[nH]c4ccccc4c3CCN2Cc2cccc(C)n2)c1` (stereo unspecified), the activation is 1.31%.

On to `COCCCNC(=S)NC(=O)c1ccc([N+](=O)[O-])cc1`, for which the activation was 0.19%.

As to `O=C1CCC[C@@H]2CC(N3CCCCC3)C[C@@H]3CCN1[C@H]23` (stereo partly specified), the activation is 0.27%.

As for `Cc1ccc(NC(=O)C(C)c2cccc(C(=O)c3ccccc3)c2)cc1` (stereo unspecified), the activation is 3.5%.

As for `CCCOc1ccc(N2CC(C(=O)Nc3ccccn3)CC2=O)cc1` (stereo unspecified), the activation was -0.06%.

For the molecule `O=C(CCCOc1ccccc1)Nc1cccc(C(=O)O)c1`, the activation is 0.45%.

For the molecule `O=S1(=O)CC(N2CCN(Cc3ccccc3F)CC2)CN1Cc1cn(Cc2ccccc2)nn1` (stereo unspecified), the activation is 0.46%.

On to `COc1cc(OC)c(N2CC(C(=O)Nc3cc(Cl)ccc3N3CCOCC3)CC2=O)cc1Cl` (stereo unspecified), for which the activation is 4.62%.

Regarding `Fc1ccccc1COc1ccccc1CNCc1ccncc1`, the activation is 4.4%.

Turning to `CC(C)CCN1C(=O)c2ccc(C(=O)Nc3cccc(S(N)(=O)=O)c3)cc2C1=O`, the activation was 1.4%.

For `CCc1ccccc1NC(=O)Cc1cn(C)c2ccccc12`, the activation was 8.41%.

Consider `CCOC(=O)C1(Cc2cccc(OC)c2)CCN(C(C)CC(C)(C)O)CC1` (stereo unspecified), for which the activation was 13.4%.

As for `Cc1ccc(NC(=O)CC2S/C(=N/N=C3\CCCc4ccccc43)NC2=O)cc1` (stereo unspecified), the activation is 12.4%.

With `COc1ccc(C(=O)NNC(=S)NC(=O)c2ccccc2)cc1`, the activation was 38.2% (active).

Take `C[C@H](CO)N1C[C@H](C)[C@@H](CN(C)S(=O)(=O)c2ccc(Oc3ccccc3)cc2)OCc2cn(nn2)CCCC1=O`: the activation was 0.23%.

For the molecule `O=C(Cn1ccc([N+](=O)[O-])n1)NCc1cccs1`, the activation was 0.12%.

For `Cc1ccc(S(=O)(=O)N(C)C)cc1NC(=O)COC(=O)C1COc2ccccc2O1` (stereo unspecified), the activation was 1.48%.

`CC(C)CC(=O)NC(=S)Nc1ccc(F)cc1F`: the activation is 1.3%.

Consider `COc1ccc(C2(C)NC(=O)N(CC(=O)c3ccc4c(c3)OCO4)C2=O)cc1` (stereo unspecified), for which the activation was 9.33%.

In the case of `CC/C(C)=N/Nc1nc2sc3c(c2c(=O)[nH]1)CC(C)(C)OC3`, the activation is 0.65%.

With `Nc1ccc2nc3c(=O)[nH]c(=S)[nH]c3nc2c1`, the activation is 21.2% (active).

With `CC1CCCCC12NC(=O)N(CC(=O)OCC(=O)NCc1ccc(F)cc1)C2=O` (stereo unspecified), the activation was 0.23%.

Consider `Cc1ccccc1Nc1nc(N)nc(CSc2ccccc2)n1`, for which the activation was 0.45%.

With `COc1ccc(-n2ncc3c2CC(C)(C)CC3NC(=O)CCc2c(C)nn(C)c2C)cc1` (stereo unspecified), the activation was 2.09%.

For the molecule `Cc1ccc2c(CN3CCN(S(=O)(=O)c4ccccc4C(F)(F)F)CC3)cc(=O)oc2c1`, the activation was 6.94%.

Regarding `c1ccc(C(=NNc2nc3ccccc3s2)c2ccccn2)cc1`, the activation was 15.9% (active).

For the molecule `O=C(COC(=O)c1ccc(F)cc1)NCC1COc2ccccc2O1` (stereo unspecified), the activation is 1.54%.

Take `CCSCc1nc(N)nc(NCCc2ccccc2)n1`: the activation is 15.5% (active).

Take `CCOc1ccc(C(=O)NC2CCN(S(=O)(=O)CC)CC2)cc1`: the activation was 0.96%.

For `O=c1c2ccccc2c(-c2ccc(Br)cc2)nn1Cc1ccccc1`, the activation was 0.4%.

As for `COc1ccccc1N1CCN(C(=O)c2cn(-c3ccccc3)nc2-c2cccnc2)CC1`, the activation is 4.25%.

On to `Cc1ccccc1NC(=S)NC(=O)Cc1ccc(Cl)cc1`, for which the activation was 21.2% (active).

As for `COc1ccc(CC(=O)NC(C)c2ccc(Cl)c(Cl)c2)cc1S(=O)(=O)N1CCOCC1` (stereo unspecified), the activation was 2.98%.

As for `CC(C)(c1ccccc1)c1ccc(OCCN)cc1`, the activation was 16.5% (active).

On to `CC12CCC(=O)N1C(C(=O)Nc1ccc(F)c(F)c1F)CS2` (stereo unspecified), for which the activation was 1.59%.

For the molecule `COc1ccc(NC(=O)Nc2ccc3nsnc3c2)cc1`, the activation is 19.9% (active).

For `CC(OC(=O)CN1C(=O)C2CCCCC2C1=O)C(=O)Nc1ncc(Cl)cc1Cl` (stereo unspecified), the activation was 0.87%.

For the molecule `CCOc1ccc(CC(=O)NC2CCN(Cc3ccccc3)CC2)cc1`, the activation is 0.21%.

For `COc1cccc(CNC(=O)CN(C)S(=O)(=O)c2ccc3c(c2)c(=O)n(C)c(=O)n3C)c1`, the activation is 1.02%.

As to `O=C(c1ccc(=O)oc1)N1CCC(C(O)(c2ccccc2)c2ccccc2)CC1`, the activation was 0.08%.

Regarding `Oc1ccc2ccc3cccc[n+]3c2c1`, the activation was 25.3% (active).

`Cc1nn(CC2CC2)c(=O)n1N(C)c1ncc(C(F)(F)F)cc1Cl`: the activation is 1.05%.

`CCCCNC(=O)c1nc(C2CCN(S(=O)(=O)c3ccc(F)c(F)c3)CC2)oc1-c1cccc(C(F)(F)F)c1`: the activation is 2.76%.

For the molecule `N#CC1(Nc2ccc3c4c(cccc24)CC3)CCCCC1`, the activation is 41% (active).

Regarding `CN(CCO)C(=O)c1nc[nH]c1C(=O)N(C)Cc1ccccc1`, the activation was 0.53%.

Regarding `CCCCN1C(=O)C(=O)N(CC(=O)Nc2cccc(C(C)=O)c2)C1=O`, the activation is -0.29%.

For the molecule `CN(C(=O)COC(=O)c1ccc(Br)o1)c1c(N)n(Cc2ccccc2)c(=O)[nH]c1=O`, the activation is 2.4%.

As to `Cc1ccc(NC(=O)COC(=O)CN2CCCCCC2=O)c(C)c1`, the activation is -0.27%.

As for `O=C(Cc1ccc(Cl)cc1)NC(=S)Nc1ccccc1O`, the activation is 29.2% (active).

Take `COc1ccc(C(=O)CSc2nnnn2C)c(OC)c1`: the activation was -0.15%.

As to `CCSc1nc2sc3c(c2c(=O)[nH]1)CC(C)(C)OC3`, the activation is 0.45%.

In the case of `CC(=O)N1CCC(N(C(=O)Nc2ccc(Cl)cc2)C(C)C)CC1`, the activation was 1.09%.

For `COc1ccc(OC)c(NC(=O)C2CCCN2S(=O)(=O)c2cccc3nsnc23)c1` (stereo unspecified), the activation was 0.61%.
